We go through 25 molecules from PubChem BioAssay (NCI).

What all share (experiment): NCI-60 one-dose screen, 48 h (100 = growth as untreated, 0 = no growth, -100 = all killed)
What all share (conditions): 10 µM unless noted

The subject of experiment [1] is NCI-H23 lung.
The test system of experiment [2] is NCI-H226 lung.
Experiment [3] concerns NCI-H322M lung.
Experiment [4] relates to HOP-62 NSCLC.
Experiment [5] has as its system NCI-H460 lung.
The test system of experiment [6] is HOP-92 NSCLC.
The test system of experiment [7] is NCI-H522 lung.
Experiment [8] deals with A549/ATCC NSCLC.
Experiment [9] relates to 786-0 renal.
In experiment [10] the test system is COLO 205 colon.

About 83,000 compounds went through this panel and 20% of them were active in at least one assay; those are over-represented in the sample as a whole.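 Single-concentration screen, 48 h exposure, 96-well plates. Endpoint: percent growth. Below 10 = active.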 Unmarked numbers belong to inactive results. Activity calls are given as the source filed them.

`Cc1ncc(-c2ccnc(Nc3ccc(S(C)(=O)=O)cc3)n2)n1C(C)C`: the growth in experiment [1] was -33.8% (active); in experiment [2], 6.32% (active); in experiment [3], -10.8% (active); in experiment [4], -14% (active); in experiment [5], -17.2% (active); in [6] it was -4.8% (active). Also, the growth was -24.9% (active) in experiment [7], 1.7% (active) in [8], 4.84% (active) in experiment [9] and -27.4% (active) in experiment [10].
As to `CCCCCc1ccc(C)cc1OC(=O)CCl`, the growth was 113% in experiment [1]; 104% in experiment [2]; 97.3% in experiment [3]; 109% in [4]; 104% in experiment [5]; 73.6% in experiment [6]. Further, the growth is 103% in experiment [7], 108% in experiment [8], 110% in experiment [9] and 107% in experiment [10].
As for `C=C1C[C@H](O)[C@H](Br)C(C)(C)[C@@]12CCC(C)=C(Cl)C2`, the growth in [1] is 12.9%; in experiment [2], 14.8%; in experiment [3], 40.3%; in [4], 35.6%; in experiment [5], 13%; in experiment [6] it was 23.6%. Moreover, the growth in experiment [7] was 15.7%; in experiment [8] it was 6.49% (active); in [9], 16.7%; in experiment [10], -79.1% (active).
As for `Cc1ccc(NC(=O)c2ccc(CN3CCN(C)CC3)cc2)cc1Nc1nc(-c2cccnc2)cs1`, the growth was 68% in [1]; 38.6% in [2]; 90.2% in experiment [3]; 60.2% in experiment [4]; 40.3% in [5]; 93.1% in experiment [6]. In addition, the growth in experiment [7] was 17.7%; in [8], 39.4%; in experiment [9], 14.5%; in experiment [10], 16.1%.
In the case of `COc1cnc2c(c1)C(=O)c1c-2n(CCCN2CCC(O)CC2)c(=O)c2cc(Cl)ccc12`, the growth is 11.8% in experiment [1]; 39.3% in experiment [2]; 46.4% in experiment [3]; 23.6% in [4]; -60.8% (active) in [5]; 77.3% in experiment [6]. Further, the growth in [7] was 32.4%; in experiment [8], -65.8% (active); in experiment [9], 4.34% (active); in experiment [10], 47.1%.
Turning to `O=C1C=CC2(NN=C(c3ccccc3)N2c2ccc(Cl)cc2)c2cccc(O)c21` (configuration not stated), the growth was 13.6% in [1]; 60.5% in experiment [2]; 89.5% in experiment [3]; 26.5% in experiment [4]; 64.3% in experiment [5]; 125% in experiment [6]. Further, the growth in experiment [7] is 51.1%; in experiment [8], 22.3%; in [9], 93.4%; in experiment [10] it was 94.5%.
Consider `O=C(Nc1cccc([N+](=O)[O-])c1)c1ccc(Cl)c(Cl)c1`, for which the growth in experiment [1] was 59.3%; in [2], 43.3%; in experiment [3] it was 69.7%; in experiment [4] it was 7.13% (active); in [5] it was 77.6%; in experiment [6], 51.6%. For the same molecule, the growth was 60% in [7], 68.3% in experiment [8], 67.4% in experiment [9] and 89.7% in [10].
As to `COc1cnc2c(c1)C(=O)c1c-2n(CCCn2ccnc2)c(=O)c2cc(Cl)ccc12`, the growth in experiment [1] was -1.2% (active); in [2], 6.75% (active); in experiment [3], 22.4%; in experiment [4], -16.7% (active); in [5], 1.24% (active); in experiment [6] it was 31.8%. Besides, the growth in experiment [7] is 12.3%; in experiment [8], 17.4%; in experiment [9], -17.9% (active); in experiment [10] it was 11.1%.
`COc1c(OCCCN2CCOCC2)ccc2c3n(c(=NC(=O)c4cnc(N)nc4)nc12)CCN3`: the growth is 20.6% in [1]; 23.7% in experiment [2]; -12.6% (active) in experiment [3]; 12.4% in experiment [4]; 9.88% (active) in experiment [5]; -14.6% (active) in experiment [6]. For the same molecule, the growth was 9.59% (active) in experiment [7], -5.58% (active) in experiment [8], -4.92% (active) in experiment [9] and -18.6% (active) in experiment [10].
Regarding `NC(=O)c1c(OCc2c(F)cc(Br)cc2F)nsc1NC(=O)NCCCCN1CCCC1`, the growth in experiment [1] is 21.2%; in experiment [2] it was 9.08% (active); in experiment [3] it was 15.4%; in experiment [4] it was -29.7% (active); in [5], -23.1% (active); in [6] it was -1.17% (active). The growth in [7] was -61.8% (active); in experiment [8], -15.6% (active); in [9], -57.2% (active); in [10], -78.7% (active).
As to `CC(C)=CCc1cc2c(cc1O)C1=C(C(=O)C3=C(C1=O)S(=O)(=O)CCN3)C(C=C(C)C)O2` (configuration not stated), the growth in experiment [1] was -35.9% (active); in experiment [2], -54.1% (active); in experiment [3], -76.2% (active); in experiment [4], -52.7% (active); in experiment [5], -50.4% (active); in experiment [6] it was -11.7% (active). The growth was -50.8% (active) in experiment [7], -42.4% (active) in [8], -12.3% (active) in [9] and -69.8% (active) in experiment [10].
`O=C(Cn1cncn1)Nc1ccc(-c2nc3ccccc3s2)cc1`: the growth was 87.5% in experiment [1]; 75% in experiment [2]; 102% in [4]; 97% in [5]; 93.5% in experiment [6]; 87.5% in experiment [7]. The growth in experiment [8] is 88.1%; in [9], 95.6%; in experiment [10], 107%.
As for `Cc1ccc(N=C2CSc3nnc(-c4csc5c4CCCC5)n3N2)cc1`, the growth was 41% in experiment [1]; 69.5% in experiment [2]; 57.9% in experiment [3]; 27.9% in experiment [4]; 11.8% in experiment [5]; 67.7% in experiment [6]. Moreover, the growth was 29% in experiment [7], 26.5% in [8], 32.3% in [9] and -4.99% (active) in experiment [10].
On to `O=CC(OC(=O)c1ccccc1)C(OC(=O)c1ccccc1)C(COC(c1ccccc1)(c1ccccc1)c1ccccc1)OC(=O)c1ccccc1` (configuration not stated), for which the growth in [1] was 51.3%; in experiment [2], 76.4%; in experiment [3] it was 97.1%; in experiment [4], 99.8%; in experiment [5], 89.2%; in experiment [6] it was -54.6% (active). For the same molecule, the figures for the growth in [7], in experiment [8] and in [10] were 40.4%, 97.5% and 57.2%, respectively.
As for `c1cc[n+](Cc2c3ccccc3cc3c2ccc2ccccc23)cc1`, the growth is 16.9% in experiment [1]; 26.3% in experiment [2]; 53.9% in [3]; 23.7% in experiment [4]; 42.8% in experiment [5]; 25% in experiment [6]. Further, the growth in experiment [7] is 18.4%; in experiment [8], 63.7%; in [9], 38%; in [10], 2.06% (active).
Consider `CCN1CCN(Cc2ccc(Cc3ncc(F)c(-c4cc(F)c5nc(C)n(C(C)C)c5c4)n3)nc2)CC1`, for which the growth in experiment [1] was 44.3%; in experiment [2], 34.3%; in experiment [3] it was 29.3%; in experiment [4], 44.4%; in experiment [5], -56.1% (active); in experiment [6] it was 50%. The growth in [7] is 69%; in experiment [8], 28.5%; in experiment [9] it was 46.4%; in experiment [10] it was 16%.
`Cc1cc(NCC(=O)Nc2ccc(-c3nc4ccccc4s3)cc2)no1`: the growth in experiment [1] was 82.8%; in [2], 91%; in [3] it was 102%; in [4], 111%; in experiment [5] it was 103%; in experiment [6], 100%. Moreover, the growth in experiment [7] was 82.1%; in experiment [8], 92.3%; in [9], 102%; in [10] it was 108%.
As to `CNC(=O)c1cccc2cc(Oc3ccnc4cc(OCC5(N)CC5)c(OC)cc34)ccc12`, the growth in experiment [1] was 63.9%; in [2] it was 47.1%; in [3], 74.3%; in [4], 51.7%; in experiment [5], 56%; in experiment [6] it was 64.6%. Further, the growth was 46.3% in experiment [7], 57.4% in experiment [8], 76.8% in [9] and 58% in experiment [10].
Regarding `CS(=O)(=O)CCNCc1ccc(-c2ccc3ncnc(Nc4ccc(OCc5cccc(F)c5)c(Cl)c4)c3c2)o1`, the growth in [1] was 25.9%; in experiment [2], 54.7%; in experiment [3], 13.8%; in experiment [4], 19.2%; in experiment [5], -58% (active); in experiment [6] it was -1.7% (active). Moreover, the growth in experiment [7] is -44.5% (active); in experiment [8] it was -39.4% (active); in experiment [9], -63.7% (active); in experiment [10], -27.2% (active).
Regarding `COc1cc2cc(NCc3ccc(F)cc3)nc(C)c2cc1OC`, the growth in [1] is 26.5%; in experiment [2], 48.5%; in [3], 52.5%; in [4], 54.7%; in experiment [5] it was 26.4%; in [6] it was 25.3%. The growth in experiment [7] is 59.9%; in experiment [8], 47.9%; in [9], 32.2%; in experiment [10], 34.2%.
As for `CCOc1cccc(/C=N/NC(=O)c2ccccc2Nc2ccnc(C(F)(F)F)c2)c1O`, the growth in experiment [1] was 21.6%; in [2], -15.2% (active); in experiment [3], 22.2%; in experiment [4], -7.4% (active); in experiment [5], -8.7% (active); in experiment [6], 25.2%. Also, the growth in experiment [7] is 16.6%; in [8], 15%; in experiment [9] it was 3.64% (active); in experiment [10], 9.3% (active).
For the molecule `Nc1c(C(=O)c2ccccc2)sc2nc(-c3cccs3)ccc12`, the growth in [1] is 36.8%; in [2], 63.5%; in experiment [3] it was 51.1%; in experiment [4], 44.5%; in [5] it was 12.1%; in experiment [6] it was 69.6%. Besides, the growth was -25.7% (active) in [7], 19.6% in experiment [8], 51.7% in experiment [9] and -21.8% (active) in experiment [10].
Regarding `Nc1nc(Nc2ccccc2)c(C=Nc2ccccc2)c(=O)[nH]1`, the growth is 88.5% in [1]; 86.5% in [2]; 93.3% in experiment [3]; 73.7% in experiment [4]; 102% in experiment [5]; 66.8% in experiment [6]. Also, the growth in experiment [7] was 57.9%; in experiment [8], 89.6%; in experiment [9], 93.5%; in [10] it was 107%.
In the case of `N#Cc1ccc(-n2nnc3ccccc32)cc1C#N`, the growth is 94% in [1]; 96.7% in experiment [2]; 111% in experiment [3]; 94.6% in experiment [4]; 107% in experiment [5]; 103% in experiment [6]. Also, the growth in [7] is 88.1%; in experiment [8] it was 87.2%; in [9], 99.5%; in experiment [10] it was 104%.
Regarding `COc1ccc(S(=O)(=O)N(C(C)=O)c2ccccc2/C=C/c2cc[n+]([O-])cc2)cc1`, the growth in experiment [1] was 32.7%; in [2], 80.6%; in experiment [4] it was 10.5%; in [5], 3.49% (active); in experiment [6] it was 56.6%; in experiment [7], -26.4% (active). Further, the values for the growth in [8], in experiment [9] and in [10] were 17.5%, 26.7% and -36.6% (active), respectively.
